Records with an inconclusive call do not appear. A call without a number means that no potency is given here. Values without a mark were called inactive. Activity calls are given as the source filed them. Calls follow the shape of the dose curve; as a rule, active = well fitted curve in the direction sought with a large enough effect; inconclusive = small, poorly fitted or top-dose-only effect, or another doubt; inactive = no such curve, though single readings can be large; an effect the other way counts as inactive or inconclusive. Numbered stars: 1 amine (or outer) side, 2 acyl side, 3 side chain; on linkers, the order of the positions; unused ones are H or OH. Bridge positions count the residues as written; N and C are the ends. Square brackets hold non-standard residues; d marks the D form. Peptide text beside a SMILES is read from it. I, II: the chains in the order shown. Actinocin(9to1) = Cc1c2oc3c(C)ccc(C(=O)[*:1])c3nc-2c(C(=O)[*:2])c(N)c1=O; NMeV = CN[C@H](C(=O)O)C(C)C; Sar = CNCC(=O)O
Experiments:
MCC-13 = assay: qHTS assay to identify novel small-molecules to repurpose for Merkel cell carcinoma treatment (AID 1296009); conditions: MCC and control cell lines, CellTiter-Glo viability, 72 h; series mostly up to 46 µM; also: nearly all actives have a fitted effect of over 60% in size
Outline: (§1)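 Cells were incubated with compound for 72 hr at 37 degree celsius before CellTiter-Glo addition. Luminescence was normalized with no-cell wells as full cytotoxicity and DMSO as baseline.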

MCC-26 = assay: as above; conditions: MCC and control cell lines, CellTiter-Glo viability, 72 h; series mostly up to 46 µM
Outline: as §1

MKL-1 = assay: as above; conditions: MCC and control cell lines, CellTiter-Glo viability, 72 h; series mostly up to 46 µM
Outline: as §1

MKL-2 = assay: as above; conditions: MCC and control cell lines, CellTiter-Glo viability, 72 h; series mostly up to 46 µM
Outline: as §1

UISO = assay: as above; conditions: MCC and control cell lines, CellTiter-Glo viability, 72 h; series mostly up to 46 µM
Outline: as §1

WaGa = assay: as above; conditions: MCC and control cell lines, CellTiter-Glo viability, 72 h; series mostly up to 46 µM
Outline: as §1

C33A = assay: Primary qHTS to identify gynecologic anti-cancer compounds using libraries of approved drugs and bioactive compounds (AID 1345084); conditions: Gynecologic cancer cell panel viability, ATPlite luminescence, 48 h; series mostly up to 57.5 µM; also: nearly all actives have a fitted effect of over 55% in size
Outline: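 Five-point cytotoxicity, 48 h drug exposure at 37 C, 5% CO2, on cells seeded 16 h beforehand. ATP content read by ATPlite luminescence.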
Potency is read from the fitted curve at half-maximal effect.

SMILES | Potency (MCC-13) | Potency (MCC-26) | Potency (MKL-1) | Potency (MKL-2) | Potency (UISO) | Potency (WaGa) | Potency (C33A)
NC(CO)(CO)CO | inactive | inactive | inactive | inactive | inactive | inactive | inactive
C[C@@H](CN(C)C)CN1c2ccccc2Sc2ccccc21 | inactive | inactive | – | 23.7 µM (active) | inactive | inactive | inactive
COc1cc2c(cc1OC)C(=O)C(CC1CCN(Cc3ccccc3)CC1)C2 (stereo not given) | inactive | inactive | inactive | – | inactive | – | inactive
Cc1cc(=O)n(-c2ccccc2)n1C | inactive | inactive | inactive | inactive | inactive | inactive | inactive
CC(C)=CCC1C(=O)N(c2ccccc2)N(c2ccccc2)C1=O | inactive | inactive | – | 13.3 µM (active) | – | – | inactive
COc1cc(N)c(Cl)cc1C(=O)NC1CCN(CCCOc2ccc(F)cc2)CC1OC (stereo not given) | inactive | inactive | inactive | – | – | inactive | inactive
C[C@@H]1C[C@H]2[C@@H]3CCC4=CC(=O)C=C[C@]4(C)[C@@]3(F)[C@@H](O)C[C@]2(C)[C@H]1C(=O)CO | inactive | inactive | inactive | inactive | inactive | inactive | inactive
OC[C@@H](O)[C@@H](O[C@@H]1O[C@H](CO)[C@H](O)[C@H](O)[C@H]1O)[C@H](O)[C@@H](O)CO | inactive | inactive | inactive | inactive | inactive | inactive | inactive
O=C(OCC(O)CO)c1ccccc1Nc1ccnc2cc(Cl)ccc12 (stereo not given) | inactive | inactive | inactive | – | – | – | inactive
CC(C)n1nc(-c2cc3cc(O)ccc3[nH]2)c2c(N)ncnc21 | 16.8 µM (active) | 11.9 µM (active) | 10.6 µM (active) | 8.41 µM (active) | 9.44 µM (active) | 2.99 µM (active) | 0.794 µM (active)
O=C1OC2(c3ccc(O)cc3Oc3cc(O)ccc32)c2ccccc21 | inactive | inactive | inactive | inactive | inactive | inactive | inactive
CCCCN1CCCC1C(=O)Nc1c(C)cc(C)cc1C (stereo not given) | inactive | inactive | inactive | inactive | inactive | inactive | inactive
C[C@]12CC[C@H]3[C@@H](CCC4=CC(=O)CC[C@@]43C)[C@@H]1CC[C@@H]2C(=O)CO | inactive | inactive | inactive | inactive | inactive | inactive | inactive
Cc1cccc(C)c1NC(=O)CN1CCN(CCCC(c2ccc(F)cc2)c2ccc(F)cc2)CC1 | inactive | inactive | inactive | – | inactive | inactive | –
C[C@H]1[C@H](NC(=O)/C(=N/OC(C)(C)C(=O)O)c2csc(N)n2)C(=O)N1S(=O)(=O)O (stereo in doubt) | inactive | – | inactive | inactive | inactive | inactive | inactive
CCCCCCc1ccc(O)cc1O | inactive | – | inactive | inactive | inactive | inactive | inactive
C[C@H]1C[C@H]2[C@@H]3CCC4=CC(=O)C=C[C@]4(C)[C@@]3(Cl)[C@@H](O)C[C@]2(C)[C@@]1(O)C(=O)CO | inactive | – | inactive | – | inactive | inactive | inactive
NC(=NCCCCCCN=C(N)/N=C(\N)Nc1ccc(Cl)cc1)/N=C(\N)Nc1ccc(Cl)cc1 | 26.6 µM (active) | – | 6.68 µM (active) | 2.99 µM (active) | 9.44 µM (active) | 8.41 µM (active) | –
Cc1c2oc3c(C)ccc(C(=O)N[C@@H]4C(=O)N[C@H](C(C)C)C(=O)N5CCC[C@H]5C(=O)N(C)CC(=O)N(C)[C@@H](C(C)C)C(=O)O[C@@H]4C)c3nc-2c(C(=O)N[C@@H]2C(=O)N[C@H](C(C)C)C(=O)N3CCC[C@H]3C(=O)N(C)CC(=O)N(C)[C@@H](C(C)C)C(=O)O[C@@H]2C)c(N)c1=O (I: T[dV]P[Sar][NMeV] / II: T[dV]P[Sar][NMeV]; ester I:1-I:C, II:1-II:C; linker I:N-II:N via Actinocin(9to1)) | 0.0335 µM (active) | – | – | 0.0038 µM (active) | 0.0033 µM (active) | – | –
